Source: PubChem BioAssay
hNpr1 antagonist: blocks ANP-stimulated signaling of human Npr1 receptor; Potency, µM (doses to about 46.3 µM), without a hit: top-dose activity change, negative = inhibition, hits mostly inhibitors; P16066; 76,000 tested, 1.6% active; HEK293 hNpr1 GloSensor cGMP, ANP-stimulated luminescence; calls by dose curve; also: nearly all actives have a fitted effect of over 60% in size
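Compound pre-incubated 30 min at room temperature on GloSensor-loaded HEK293 cells stably carrying hNpr1 and the pGS-40F cGMP biosensor. Stimulation uses hNppA at 0.1 nM final; luminescence is taken at baseline and 20 min post-agonist.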
Luciferase inh: blocks purified firefly luciferase enzyme activity; P08659; purified P. pyralis luciferase, luminescence, biochemical; Potency, µM (doses to about 115 µM), hits mostly inhibitors; 76,000 tested, 2.5% active; AID 1347043; also: nearly all actives have a fitted effect of over 65% in size
Target sequence (P08659 whole entry, looked up): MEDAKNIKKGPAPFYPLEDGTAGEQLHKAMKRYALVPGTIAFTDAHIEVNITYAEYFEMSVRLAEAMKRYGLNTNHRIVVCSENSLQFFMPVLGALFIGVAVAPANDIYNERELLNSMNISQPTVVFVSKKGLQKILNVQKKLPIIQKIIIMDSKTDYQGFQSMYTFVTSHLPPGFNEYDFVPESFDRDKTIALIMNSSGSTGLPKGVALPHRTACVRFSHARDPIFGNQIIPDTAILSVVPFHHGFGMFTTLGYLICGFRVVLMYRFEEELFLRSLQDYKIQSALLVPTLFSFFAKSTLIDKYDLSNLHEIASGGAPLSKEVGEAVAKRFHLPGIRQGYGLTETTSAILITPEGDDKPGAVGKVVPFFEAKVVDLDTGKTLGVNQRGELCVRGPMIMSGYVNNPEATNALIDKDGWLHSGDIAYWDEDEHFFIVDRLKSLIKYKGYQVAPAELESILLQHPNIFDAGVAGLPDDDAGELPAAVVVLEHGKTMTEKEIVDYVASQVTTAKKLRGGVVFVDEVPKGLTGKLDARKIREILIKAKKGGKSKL
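Luminescence read by CCD imaging after purified firefly luciferase (10nM final) was added to substrate buffer holding 10uM D-luciferin and 10uM ATP, pH 7.5, pre-dosed with compound.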
3T3 cytotox: kills NIH 3T3 cells. NIH 3T3 viability, CellTiter-Glo ATP luminescence, 48-72 h. Potency, µM (top dose mostly 96.7 µM), for the others: at the top dose activity change, negative = cytotoxicity, most hits filed as inhibitors. 94,000 tested, 4.3% active; also: nearly all actives have a fitted effect of over 55% in size
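First NIH 3T3 cells are plated at 400 cells/well; next compound is pinned in; then plates incubate 48 or 72 hr at 37 °C; finally CellTiter-Glo is added and luminescence read after 10 min.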
HEK293 tox: kills HEK 293 cells. HEK 293 viability, ATP luminescence (CellTiter-Glo), 48-72 h. Potency, µM (highest dose often 115 µM), inactives show at the highest dose activity change, negative = cytotoxicity, hits mostly inhibitors. 94,000 tested, 6.6% active; also: nearly all actives have a fitted effect of over 60% in size
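Cells seeded first (HEK 293, 250 cells/well), then compound added by pintool. Incubation ran 48 or 72 hr at 37 degree Celsius. CellTiter-Glo was added and luminescence imaged after 10 min at room temperature.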
* hit, by the source's call; i = inactive; ? = inconclusive; / = no result given; ! = not confirmed by another sample; [ ] = another dose, or the depositor's remark. The list is not random: actives were taken first. Their share in the collection is about 11%. Unless noted, calls follow the shape of the dose curve; as a rule, active = well fitted curve in the direction sought with a large enough effect; inconclusive = small, poorly fitted or top-dose-only effect, or another doubt; inactive = no such curve, though single readings can be large; an effect the other way counts as inactive or inconclusive. % is scaled to controls: 0 for no effect and ±100 for the full control effect; potency is read from the fitted curve at half-maximal effect.

SMILES	hNpr1 antagonist	Luciferase inh	3T3 cytotox	HEK293 tox
COc1cccc(CC(=O)N2CCCCCC2c2nnc(-c3ccccc3)o2)c1 (stereo not given)	/	/	-9%	?
O=C1c2cnc(-c3ccccc3C(F)(F)F)nc2OCCN1Cc1ccccc1	-1%[70.6 µM]	i	-29%[138 µM]	?
Cc1cn2nnc(C(=O)NCC3CCCCC3)c2c(=O)[nH]1	14%	i	-19%	-11%
COc1cccc(-c2ccc(C(=O)NCCNC(=O)NC(C)C)cc2)c1	/	/	-10%	i
O=C(Nc1ccccc1F)C1CCN(C(=O)c2ncn3c2COC(c2ccc(F)cc2)C3)CC1 (stereo not given)	-3%	?	i	-1%
Cc1ccc(C(=O)N2CCC3(C2)C(=O)N(CCc2ccccc2)c2ccccc23)cc1 (stereo not given)	-10%	i	40µM*!	32µM*!
O=C(Cc1ccccc1Cl)NC1CCN(c2cc(-c3cccs3)[nH]n2)C1 (stereo not given)	-5%	i	20µM*	?
COc1cccc(-c2noc(CCCc3nc(C4CCOC4)no3)n2)c1 (stereo not given)	-3%	i	-23%	-2%
O=C(NCCC1CCN(Cc2ccccc2)CC1)C1CCN(c2cnn(Cc3ccccc3)c(=O)c2)C1 (stereo not given)	-20%	i	?	?
CCc1cccc2c(C(CC(=O)NCCOC)c3ccc(OC)c(OC)c3)c[nH]c12 (stereo not given)	0%	i	-7%	-4%
COc1ccccc1Nc1ccnc(N2CCC[C@H]2C(=O)N2CCCC2)n1	/	/	-6%	i
COc1cccc(CCC(=O)NCCn2ccn3nc(-c4cccc(OC)c4)cc3c2=O)c1	-24%	8.9µM*	?	?
CCn1ccnc1CN1CCCC1C(=O)Nc1ccc(-c2cccc(F)c2)cc1 (stereo not given)	-3%	i	?	35µM*
CC(C)c1noc(-c2ccn3c(CNC(=O)c4ccco4)nnc3c2)n1	12%	i	-14%	?
O=C(c1cccc2cnccc12)N1CCCC2(C=Cc3ccccc3O2)CC1 (stereo not given)	-23%	i	?	45µM*
CC(C)N1CC(C(=O)NCc2ccc(F)cc2)NC1=O (stereo not given)	/	/	-27%[138 µM]	-26%[172 µM]
C#CCNC(=O)c1cc(-c2cccc(C(F)(F)F)c2)nc2c1cnn2C	/	/	10µM*	?
COC(=O)[C@@H]1Cc2c([nH]c3ccccc23)[C@H]2C[C@@H](NCc3cccs3)C[C@@H](c3ccccc3F)N21	-3%	i	?	40µM*
CN1Cc2ccccc2N(CC(O)Cc2ccccc2)CCC1=O (stereo not given)	/	/	?	-21%
O=C(O)c1ccc(-c2nc3ncccc3[nH]2)cc1	8%[70.6 µM]	i	-10%[138 µM]	-3%[172 µM]
CCN(CC)C(=O)CCc1c(C)nn(-c2ccc(F)cc2)c1Oc1ccccc1C	-21%	i	40µM*	?
Cc1ccsc1CN1CCCCCNC(=O)CC1c1ccccc1 (stereo not given)	1%	i	?	?
CCN1c2cc(C(=O)Nc3ccc(-n4ccnc4)cc3)ccc2C(=O)N2CCCCCC21 (stereo not given)	-3%	i	11µM*	?
COc1ccccc1Nc1ccnc(N2CCC(NC(=O)C3CC3)CC2)n1	/	/	-28%	-22%
C=CCOc1c(OC)ccc2c1CN(CC)C(=O)CCN2CC(O)COc1ccc(OC)cc1 (stereo not given)	/	/	?	40µM*
SMILES	hNpr1 antagonist	Luciferase inh	3T3 cytotox	HEK293 tox
COc1cccc(CNC(=O)Nc2cccc(-c3ccc(N4CCCCC4)nn3)c2)c1	10µM*	0.25µM*	?	32µM*
COc1ccc(Cn2c(=O)[nH]c3cccnc32)cc1	1%[70.6 µM]	i	-13%[138 µM]	-19%[172 µM]
Cc1ccc(C(=O)NCCc2ncc(C)n2CC2CC2)cn1	/	/	-2%	4%
C=CCn1cc2c3c(cccc31)[C@H](CC(C)C)N[C@H](C(=O)NCCN(C)C)C2	2%[70.6 µM]	i	35µM*	35µM*
Cn1c2c(c3cc(F)ccc31)CN(C(=O)Nc1cccc(Cl)c1)CC2	?	?	20µM*	?
COC[C@@H]1CN(Cc2cc(OC)cc(OC)c2)C[C@H]1C(=O)N(C)C	-1%	i	-12%	-26%
O=C(c1cnccn1)N1CC(c2nnc(-c3ccncc3)o2)C2(CCOCC2)C1 (stereo not given)	-1%	i	-17%	-18%
O=C(N[C@@H]1CN(Cc2ccccn2)CCC[C@H]1O)c1ccc(OCc2ccccc2)cc1	-10%[70.6 µM]	i	?	89µM*
Cc1noc(C)c1-c1cc2cc(C(C)C)oc2c(NC2CCN(C)CC2)n1	5%[70.6 µM]	i	?	32µM*
O=C1[C@@H]2C[C@@H](CN2Cc2ccc(Cl)cc2)Oc2ccccc2N1Cc1ccccc1	?	i	32µM*	63µM*
CC1=C[C@@H](CNC(=O)c2cnccn2)[C@H](C(C)C)C[C@H]1CC(=O)NCCN1CCOCC1	1%	i	-3%	-5%
CC1=NS(=O)(=O)N(C)C=C1C(=O)OCc1nc(-c2ccc3c(c2)OCO3)no1	11µM*	?	-6%	-10%
N#Cc1ccc(CN2CCn3c(nn(-c4ccc(F)cc4F)c3=O)C2)cc1	-1%	i	-24%	?
C1CNCC(c2nc(CCOCC3CC3)no2)C1 (stereo not given)	3%	i	i	?
CN(C)C[C@@H]1CN(Cc2ccccn2)C[C@H]1NC(=O)c1ccc(Cl)s1	-1%	i	-9%	79µM*
O=c1c2nc(-c3cccc(O)c3)ccc2ncn1-c1ccccc1	3%[70.6 µM]	71µM*	8.9µM*	?
COc1ccc(CCNC(=O)c2ccc3nnc(CC4CC4)n3c2)cc1	/	/	?	-1%
CC(C)NS(=O)(=O)c1ccc2c(c1)nc(-c1cc(C(C)(C)C)[nH]n1)n2C(C)C	-1%	i	?	45µM*
Cc1nn2c(c1-c1ccccc1C(C)C)N(C(=O)Cc1ccc(O)cc1)CCC2	-2%[70.6 µM]	i	?	?
CN(C)c1ccc(-n2c(=O)c(C(=O)NCC(F)F)nc3cccnc32)cc1	/	/	-24%	i
O=C(Cc1cccc(Cl)c1)N1CCC(C(=O)N2CCC(N3Cc4ccccc4C3=O)CC2)CC1	/	/	?	50µM*
COCc1ccc2c(c1)c(OC(C)(C)C(=O)N1CCOCC1)nn2Cc1cccnc1	2%[70.6 µM]	i	32µM*	-9%[172 µM]
CC1CCC2(CC1)NC(=O)N(CC(=O)Nc1cccc(C(F)(F)F)c1)C2=O (stereo not given)	-10%	i	?	25µM*
Cc1noc(C)c1-c1ncc2c(n1)OCCN(Cc1ccccc1)C2=O	-8%[70.6 µM]	i	?	-41%[172 µM]
O=C(c1cc2ccccc2[nH]1)N1CCC2(C1)NC(=O)N(Cc1ccc(Cl)cc1)C2=O (stereo not given)	-8%	?	?	35µM*
COc1cccc(-c2ccc(CN3CCCC(NC(=O)c4cccc(Cl)c4)C3)cc2)c1 (stereo not given)	/	/	32µM*	?
